Screening results from PubChem BioAssay.
rCAG RNA binder: binds r(CAG) RNA repeats; inhibition, % at 3 µM; hit rate 1.3% among 370,000; r(CAG) RNA repeat, TO-PRO-1 dye displacement fluorescence;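 active means inhibition above the plate cutoff, the mean of all test compounds on that plate plus 3 SD, cut at about 35% in these data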;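 further: 0% = DMSO alone and 100% = 100 µM mitoxantrone as full dye displacement; higher means more dye released from RNA so lower well fluorescence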
KLK7 zymogen act: proKLK7 (human) activation, primary screen; purified proKLK7, EDANS-DABCYL substrate fluorescence; 100% is mature enzyme control, 0% vehicle; AID 652039; hit rate 0.9% among 370,000; activation, % at 7 µM;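 active means activation above the mean of all tested compounds plus 3 SD, computed per campaign excluding outliers beyond control limits, cut at about 13% in these data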
Target sequence (P49862 whole entry, looked up): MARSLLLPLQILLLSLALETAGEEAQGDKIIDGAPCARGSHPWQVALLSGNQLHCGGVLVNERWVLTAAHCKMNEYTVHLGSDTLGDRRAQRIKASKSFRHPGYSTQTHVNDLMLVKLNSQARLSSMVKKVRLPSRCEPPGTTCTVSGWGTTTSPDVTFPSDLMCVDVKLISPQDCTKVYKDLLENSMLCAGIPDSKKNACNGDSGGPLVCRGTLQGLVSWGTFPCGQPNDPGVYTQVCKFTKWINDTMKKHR
ADAM17 inh: ADAM17 inhibition, QFRET primary screen. recombinant ADAM17, EDANS/DABCYL FRET peptide cleavage. hit rate 0.83% among 370,000. inhibition, % at 6.95 µM. P78536;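 active means inhibition above the mean of compounds lying between control limits plus 3 SD, set per campaign, cut at about 8.5% in these data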;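 further: 0% = DMSO-only wells as the low control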
MPTP block: inhibitors of mitochondrial permeability transition pore | isolated mouse mitochondria, Ca2+ swelling absorbance, 30 min | inhibition, % at 10 µM | hit rate 1.4% among 360,000 | AID 602449;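 active means inhibition of 50% or more, scaled per plate between neutral and stimulator controls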;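 further: 0% = DMSO wells given calcium and 100% = 1 mM EGTA wells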
Pemphigus Ab inh: blocks pemphigus antibody binding to human desmoglein-3; DSG3-coupled beads, scFv-anti-DSG3-GFP binding, flow cytometry; active compounds read low; binding (percent of control), % at 10 µM; hit rate 0.48% among 310,000; AID 588358;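 active means binding more than 3 SD below its plate's average and above zero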;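 further: hits lower antibody fragment binding to DSG3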
ADAM10 inh: ADAM10 inhibition, QFRET primary screen; O14672; recombinant ADAM10, EDANS/DABCYL FRET peptide cleavage, 3 h; inhibition, % at 7 µM; hit rate 0.62% among 370,000; AID 720582;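 active means inhibition above a per-campaign cutoff equal to the mean of compounds falling between control-based bounds plus 3 SD, cut at about 20% in these data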;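 further: 0% = DMSO wells while the 100% control is not disclosed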
KLK7 act conf: proKLK7 activation, confirmation; shares compounds with KLK7 zymogen act; purified proKLK7, EDANS-DABCYL substrate fluorescence; scaled: vehicle 0, mature enzyme 100; activation, % at 7 µM; hit rate 68% among 3,200; AID 686949;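 active means activation, as change over the incubation, above the mean of all tested compounds plus 3 SD, cut at about 13% in these data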
EDANS interfere: counter-screen for kallikrein-7 activators: EDANS-DABCYL optical interference; shares compounds with KLK7 zymogen act; EDANS-DABCYL substrate fluorescence interference, no enzyme, 4 h; solvent 0%, active enzyme control 100%; activation, % at 7 µM; hit rate 80% among 3,200; AID 686952;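 active means activation above the all-compound mean plus 3 SD, ignoring values outside control-based bounds, cut at about 4.8% in these data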;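 further: value is the 4 h activation minus the activation read at time zero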
K7 EDANS ctr: optically interferes with EDANS-DABCYL fluorescence, kallikrein-7 activator counter-screen; shares compounds with KLK7 zymogen act; EDANS-DABCYL peptide fluorescence interference, no enzyme; EC50, µM; hit rate 20% among 250;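 active means compounds that raise the fluorescence signal in this interference counterscreen, with EC50 at or below 10 µM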;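 further: intact quenched peptide substrate alone read at 355 nm excitation and 520 nm emission; signal is fluorescence gain from T0 to T4 after four hours at room temperature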
* marks the source's active call; other numbers are inactive results; i = inactive; . = no result given. Only some compounds are listed: those with a hit (about 4.7% of all), similar ones and a draw of the others.

SMILES	rCAG RNA binder	KLK7 zymogen act	ADAM17 inh	MPTP block	Pemphigus Ab inh	ADAM10 inh	KLK7 act conf	EDANS interfere	others
COc1cc2c(cc1OC)C(C1C(=O)CC(C)(C)CC1=O)N(C(=O)CCl)CC2 (centres undefined)	-0.6	124.2*	-152.8	-0.5	85.3	-459.8	12.4	15.2*
Cc1ccc(C2C3=C(CC(C)(C)CC3=O)N(CCN3CCOCC3)C3=C2C(=O)CC(C)(C)C3)cc1	-7.7	16.9*	-194.0	-2.2	95.5	-497.9	7.8	10.2*
Cc1cc(=O)oc2c(CN3CCC(C)CC3)c(O)c(Cl)cc12	-1.3	69.9*	i	-0.7	92.4	i	64.9*	66.1*
COC(=O)c1scc2c(=O)cc(C(F)(F)F)[nH]c12	-4.9	59.5*	-241.9	0.0	100.4	i	76.1*	82.8*
CCOC(=O)c1cc2c(=O)n3ccccc3nc2n(Cc2ccco2)c1=NC(=O)c1cccc(OC)c1	1.8	28.7*	i	-0.2	.	i	41.8*	52.8*
CC(=O)Nc1nc2ncccn2c1-c1ccc(F)c(F)c1	2.7	20.8*	-366.6	.	.	i	27.0*	25.7*
O=C(NCc1csc2ccc(Cl)cc12)Nc1cccc2ccccc12	3.4	3.1	-4.1	18.4	105.3	-6.7	.	.
CCc1cc(=O)oc2c(CNCc3ccccc3F)c(O)c(Cl)cc12	1.6	36.4*	i	-0.7	102.2	i	61.4*	66.0*
COc1ccc(CNC(=O)C[C@H]2C[C@H](C(=O)N3CCOCC3)[C@@]3(C)c4[nH]c5cc(-c6ccco6)ccc5c4CCN3C2=O)cc1OC	6.0	99.8*	-77.5	-0.2	108.5	-249.5	56.9*	64.1*
Nc1ccn([C@@H]2O[C@H](C(=O)N[C@H](Cc3ccccc3)C(=O)Nc3ccc4scnc4c3)[C@@H](O)[C@H]2O)c(=O)n1	4.3	-0.2	-6.6	.	.	-9.8	.	.
O=C(N/N=C/c1ccccc1Br)c1cccc(S(=O)(=O)N2CCOCC2)c1	6.4	-0.2	-5.2	-1.9	.	-4.7	.	.
CN(CCc1ccccc1)C1CCCN(S(=O)(=O)N(C)C)C1 (centres undefined)	-2.5	-0.3	-1.5	0.5	119.7	4.9	.	.
CCN(CC(=O)NC(C)(C)C)Cc1cc(=O)n2c(-c3ccccc3)csc2n1	9.2	0.3	-27.0	0.3	99.6	-69.9	.	.
Cc1ccc(OCc2nnc(SCC(=O)Nc3ccc4c(c3)OCO4)n2Cc2ccco2)cc1	2.4	0.5	4.0	.	.	6.9	.	.
COC(=O)c1ccc(NC(=S)NCCc2ccc(OC)cc2)cc1	3.6	-0.1	3.0	7.9	98.6	15.1	.	.
Cn1c(=O)c2cc(NC(=O)CCc3cccnc3)ccc2n1Cc1ccc(F)cc1	0.2	12.9*	-401.4	-0.3	.	i	7.1	14.0*
COc1ccc(Cl)cc1NC(=O)c1cnccn1	1.1	0.4	-1.1	0.7	113.0	3.1	.	.
CCCCc1cc(=O)oc2cc(C)cc(OC(C)C(=O)O)c12 (centres undefined)	6.8	19.8*	-245.0	1.6	.	i	31.4*	33.2*
COC(CNC(=O)c1coc2nc3ccccc3nc12)OC	-1.0	46.6*	i	1.3	101.5	i	282.0*	269.1*
O=C1c2[nH]c3ccccc3c2CC1N1C(=O)c2ccccc2C1=O (centres undefined)	4.0	29.8*	-13.1	0.3	99.6	-66.5	18.5*	17.7*
Cc1ccc(CNC(=O)c2ccc(N3CCC4(CC3)CC(c3ccccc3)=NO4)c(NC(=O)c3c(Cl)cccc3Cl)c2)cc1	14.4	-0.3	2.6	-0.1	99.5	8.4	.	.
O=S(=O)(Cc1ccccc1)C(CCCc1ccccc1)S(=O)(=O)Cc1ccccc1	3.5	-0.1	6.2	-0.7	136.7	10.5	.	.
Oc1ccccc1-c1cc(-c2ccc(F)cc2)n[nH]1	5.8	-0.3	0.3	33.3	100.4	3.2	.	.
O=C(OCC(=O)N1CCCc2ccccc21)c1cc(Cl)ccc1O	-2.4	0.9	1.5	1.8	105.5	-8.2	.	.
